# Data taken from the supplement of paper PMC4466140.
# Key:
# Test in all cases: SPOT peptide array binding signal intensity (averaged, normalized) (arbitrary units (background-subtracted, floor 0; scale differs between SH3 domains)); higher = stronger binding of the SH3 domain to the peptide
# [1] = target: SpBzz1-D2
# Procedure, shortened: (§1)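 Four yeast species supplied the SH3 domains, which were expressed as GST fusions in E. coli BL21(DE3) and purified on glutathione Sepharose. Incubation with cellulose membranes carrying synthetic 15-mer peptides, cysteines exchanged for serines, ran overnight at 4°C at 10 μg/ml in TBS-based blocking buffer. Binding signal is reported as normalized, background-subtracted spot intensity averaged over replicates, in arbitrary units not shared between domains.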
# [2] = target: SpCyk3
# Procedure, shortened: as §1
# [3] = target: SpHof1
# Procedure, shortened: as §1
# [4] = target: SpHof1-2
# Procedure, shortened: as §1
# [5] = target: SpHof1-3
# Procedure, shortened: as §1
# [6] = target: SpHse1
# Procedure, shortened: as §1
# [7] = target: SpLsb1
# Procedure, shortened: as §1
# [8] = target: SpLsb4
# Procedure, shortened: as §1
# [9] = target: SpMyo1
# Procedure, shortened: as §1
# [10] = target: SpNbp2
# Procedure, shortened: as §1
# [11] = target: SpPex13
# Procedure, shortened: as §1
# [12] = target: SpRvs167
# Procedure, shortened: as §1
# [13] = target: SpSla1-D1-D2
# Procedure, shortened: as §1
# [14] = target: SpSla1-D3
# Procedure, shortened: as §1
# [15] = target: AgAbp1
# Procedure, shortened: as §1
# [16] = target: AgBbc1
# Procedure, shortened: as §1
# [17] = target: AgBem1-D1
# Procedure, shortened: as §1
# [18] = target: AgBzz1-D1
# Procedure, shortened: as §1
# [19] = target: AgBzz1-D2
# Procedure, shortened: as §1
# [20] = target: AgCyk3
# Procedure, shortened: as §1
# [21] = target: AgFus1
# Procedure, shortened: as §1
# [22] = target: AgHof1
# Procedure, shortened: as §1
# [23] = target: AgHse1
# Procedure, shortened: as §1
# [24] = target: AgLsb1
# Procedure, shortened: as §1
# [25] = target: AgLsb4
# Procedure, shortened: as §1
# [26] = target: AgMyo5
# Procedure, shortened: as §1
# [27] = target: AgNbp2
# Procedure, shortened: as §1
# [28] = target: AgRvs167
# Procedure, shortened: as §1
# [29] = target: AgSho1
# Procedure, shortened: as §1
# [30] = target: AgSla1-D1-D2
# Procedure, shortened: as §1
# [31] = target: AgSla1-D3
# Procedure, shortened: as §1
# [32] = target: CaAbp1-D1
# Procedure, shortened: as §1
# [33] = target: CaAbp1-D2
# Procedure, shortened: as §1
# [34] = target: CaBbc1
# Procedure, shortened: as §1
# [35] = target: CaBem1-D1
# Procedure, shortened: as §1
# [36] = target: CaBzz1-D1
# Procedure, shortened: as §1
# [37] = target: CaBzz1-D2
# Procedure, shortened: as §1
# [38] = target: CaCyk3
# Procedure, shortened: as §1
# [39] = target: CaFus1
# Procedure, shortened: as §1
# [40] = target: CaHof1
# Procedure, shortened: as §1
# [41] = target: CaHse1
# Procedure, shortened: as §1
# [42] = target: CaLsb1
# Procedure, shortened: as §1
# [43] = target: CaLsb4
# Procedure, shortened: as §1
# [44] = target: CaMyo5
# Procedure, shortened: as §1
# [45] = target: CaNbp2
# Procedure, shortened: as §1
# [46] = target: CaRvs167
# Procedure, shortened: as §1
# [47] = target: CaRvs167-3
# Procedure, shortened: as §1
# [48] = target: CaSho1
# Procedure, shortened: as §1
# [49] = target: CaSla1-D1-D2
# Procedure, shortened: as §1
# [50] = target: CaSla1-D3
# Procedure, shortened: as §1
# [51] = target: ScAbp1
# Procedure, shortened: as §1
# [52] = target: ScBbc1
# Procedure, shortened: as §1
# [53] = target: ScBem1-D1
# Procedure, shortened: as §1
# [54] = target: ScBzz1-D1
# Procedure, shortened: as §1
# [55] = target: ScBzz1-D2
# Procedure, shortened: as §1
# [56] = target: ScCyk3
# Procedure, shortened: as §1
# [57] = target: ScFus1
# Procedure, shortened: as §1
# [58] = target: ScHof1
# Procedure, shortened: as §1
# [59] = target: ScHse1
# Procedure, shortened: as §1
# [60] = target: ScLsb1
# Procedure, shortened: as §1
# [61] = target: ScLsb2
# Procedure, shortened: as §1
# [62] = target: ScLsb3
# Procedure, shortened: as §1
# [63] = target: ScLsb4
# Procedure, shortened: as §1
# [64] = target: ScMyo3
# Procedure, shortened: as §1
# [65] = target: ScMyo5
# Procedure, shortened: as §1
# [66] = target: ScNbp2
# Procedure, shortened: as §1
# [67] = target: ScPex13
# Procedure, shortened: as §1
# [68] = target: ScRvs167
# Procedure, shortened: as §1
# [69] = target: ScSho1
# Procedure, shortened: as §1
# [70] = target: ScSla1-D1-D2
# Procedure, shortened: as §1
# [71] = target: ScSla1-D3
# Procedure, shortened: as §1
# [72] = target: SpAbp1-D1
# Procedure, shortened: as §1
# [73] = target: SpBbc1
# Procedure, shortened: as §1
# [74] = target: SpBzz1-D1
# Procedure, shortened: as §1
binder,measurement,setting,value
TSIEIPKRSPLRFTS,SPOT peptide array binding signal intensity,[1],≤ 0
same,SPOT peptide array binding signal intensity,[2],2
same,SPOT peptide array binding signal intensity,[3],73
same,SPOT peptide array binding signal intensity,[4],8.75
same,SPOT peptide array binding signal intensity,[5],25.5
same,SPOT peptide array binding signal intensity,[6],76.8
same,SPOT peptide array binding signal intensity,[7],≤ 0
same,SPOT peptide array binding signal intensity,[8],376
same,SPOT peptide array binding signal intensity,[9],12.5
same,SPOT peptide array binding signal intensity,[10],≤ 0
same,SPOT peptide array binding signal intensity,[11],≤ 0
same,SPOT peptide array binding signal intensity,[12],94
same,SPOT peptide array binding signal intensity,[13],1
same,SPOT peptide array binding signal intensity,[14],≤ 0
LKHGWKPLRPIKLIS,SPOT peptide array binding signal intensity,[15],1400
same,SPOT peptide array binding signal intensity,[16],72.8
same,SPOT peptide array binding signal intensity,[17],12
same,SPOT peptide array binding signal intensity,[18],31
same,SPOT peptide array binding signal intensity,[19],≤ 0
same,SPOT peptide array binding signal intensity,[20],≤ 0
same,SPOT peptide array binding signal intensity,[21],141
same,SPOT peptide array binding signal intensity,[22],21.5
same,SPOT peptide array binding signal intensity,[23],252
same,SPOT peptide array binding signal intensity,[24],≤ 0
same,SPOT peptide array binding signal intensity,[25],≤ 0
same,SPOT peptide array binding signal intensity,[26],≤ 0
same,SPOT peptide array binding signal intensity,[27],41
same,SPOT peptide array binding signal intensity,[28],5.33
same,SPOT peptide array binding signal intensity,[29],32
same,SPOT peptide array binding signal intensity,[30],206
same,SPOT peptide array binding signal intensity,[31],3.5
same,SPOT peptide array binding signal intensity,[32],398
same,SPOT peptide array binding signal intensity,[33],1860
same,SPOT peptide array binding signal intensity,[34],364
same,SPOT peptide array binding signal intensity,[35],23
same,SPOT peptide array binding signal intensity,[36],≤ 0
same,SPOT peptide array binding signal intensity,[37],46.5
same,SPOT peptide array binding signal intensity,[38],7
same,SPOT peptide array binding signal intensity,[39],850
same,SPOT peptide array binding signal intensity,[40],≤ 0
same,SPOT peptide array binding signal intensity,[41],193
same,SPOT peptide array binding signal intensity,[42],≤ 0
same,SPOT peptide array binding signal intensity,[43],176
same,SPOT peptide array binding signal intensity,[44],≤ 0
same,SPOT peptide array binding signal intensity,[45],252
same,SPOT peptide array binding signal intensity,[46],14.8
same,SPOT peptide array binding signal intensity,[47],24.8
same,SPOT peptide array binding signal intensity,[48],201
same,SPOT peptide array binding signal intensity,[49],27.5
same,SPOT peptide array binding signal intensity,[50],10
same,SPOT peptide array binding signal intensity,[51],296
same,SPOT peptide array binding signal intensity,[52],9.75
same,SPOT peptide array binding signal intensity,[53],9
same,SPOT peptide array binding signal intensity,[54],6.5
same,SPOT peptide array binding signal intensity,[55],20
same,SPOT peptide array binding signal intensity,[56],10
same,SPOT peptide array binding signal intensity,[57],50
same,SPOT peptide array binding signal intensity,[58],≤ 0
same,SPOT peptide array binding signal intensity,[59],478
same,SPOT peptide array binding signal intensity,[60],16.5
same,SPOT peptide array binding signal intensity,[61],≤ 0
same,SPOT peptide array binding signal intensity,[62],527
same,SPOT peptide array binding signal intensity,[63],4
same,SPOT peptide array binding signal intensity,[64],≤ 0
same,SPOT peptide array binding signal intensity,[65],≤ 0
same,SPOT peptide array binding signal intensity,[66],550
same,SPOT peptide array binding signal intensity,[67],37.5
same,SPOT peptide array binding signal intensity,[68],≤ 0
same,SPOT peptide array binding signal intensity,[69],1040
same,SPOT peptide array binding signal intensity,[70],50
same,SPOT peptide array binding signal intensity,[71],6.5
same,SPOT peptide array binding signal intensity,[72],166
same,SPOT peptide array binding signal intensity,[73],0.75
same,SPOT peptide array binding signal intensity,[74],362
same,SPOT peptide array binding signal intensity,[1],0.5
same,SPOT peptide array binding signal intensity,[2],≤ 0
same,SPOT peptide array binding signal intensity,[3],93
same,SPOT peptide array binding signal intensity,[4],18.8
same,SPOT peptide array binding signal intensity,[5],445
same,SPOT peptide array binding signal intensity,[6],294
same,SPOT peptide array binding signal intensity,[7],≤ 0
same,SPOT peptide array binding signal intensity,[8],161
same,SPOT peptide array binding signal intensity,[9],≤ 0
same,SPOT peptide array binding signal intensity,[10],246
same,SPOT peptide array binding signal intensity,[11],8
same,SPOT peptide array binding signal intensity,[12],7.5
same,SPOT peptide array binding signal intensity,[13],≤ 0
same,SPOT peptide array binding signal intensity,[14],≤ 0
